Screening results from PubChem BioAssay.
PKM2 inh = blocks activity of human pyruvate kinase M2 | P14618 | actives 0.058% (n = 260,000) | purified PKM2, ATP generation, Kinase-Glo luminescence | Potency, µM (top dose mostly 57.5 µM), without a hit: at the highest dose activity change, negative = inhibition, most hits filed as inhibitors; note: potency is the fitted concentration of half-maximal effect; nearly all actives have a fitted effect of over 60% in size
Target sequence (P14618 whole entry, looked up): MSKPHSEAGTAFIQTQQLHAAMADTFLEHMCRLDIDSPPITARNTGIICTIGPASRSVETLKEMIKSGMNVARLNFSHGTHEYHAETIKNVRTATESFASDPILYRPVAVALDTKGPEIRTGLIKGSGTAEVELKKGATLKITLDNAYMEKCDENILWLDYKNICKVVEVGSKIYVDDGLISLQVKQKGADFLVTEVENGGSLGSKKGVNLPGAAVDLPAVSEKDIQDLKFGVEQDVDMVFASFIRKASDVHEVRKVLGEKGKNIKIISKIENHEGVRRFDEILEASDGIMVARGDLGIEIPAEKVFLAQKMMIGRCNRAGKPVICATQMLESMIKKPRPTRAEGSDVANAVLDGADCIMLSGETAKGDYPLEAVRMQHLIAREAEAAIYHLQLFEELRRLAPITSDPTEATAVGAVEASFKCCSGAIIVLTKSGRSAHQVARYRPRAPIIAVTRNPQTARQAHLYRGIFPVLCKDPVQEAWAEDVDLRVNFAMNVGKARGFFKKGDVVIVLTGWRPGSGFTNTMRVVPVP
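Enzyme run at intermediate activity with final 0.1 mM ADP, 0.5 mM PEP (50 mM imidazole pH7.2, 50 mM KCl, 7 mM MgCl2), incubated 1 h at r.t. ATP formed read by Kinase-Glo luminescence, normalized to no-enzyme (full inhibition) and uninhibited wells.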
PKM2 inh CRC = PKM2 (human) inhibition, concentration-response confirmation; shares compounds with PKM2 inh; AID 2263; purified hPK-M2, Kinase-Glo ATP luminescence, 1 h; actives 50% (n = 55); Potency, µM (doses to about 57.5 µM), inactives show at the highest dose activity change, negative = inhibition, actives largely listed as inhibitors
PKM2 FLuc cs = firefly luciferase inhibition counter-screen; shares compounds with PKM2 inh; Kinase-Glo firefly luciferase, luminescence, 8 min; Potency, µM (series often up to 57.5 µM), for the others: at the top dose activity, negative = inhibition, actives largely listed as inhibitors; actives 30% (n = 55); AID 2265
PKM2 inh LDH = blocks human pyruvate kinase M2 in LDH-coupled assay | 55 tested, under 10 active | AID 2267 | shares compounds with PKM2 inh | Potency, µM (series often up to 57.5 µM), for the others: top-dose activity change, negative = inhibition, hits mostly inhibitors | purified hPK-M2, LDH-coupled NADH fluorescence kinetic
* marks the source's active call; other numbers are inactive results; ? = inconclusive; . = no result shown. This is one part of a sample in which hits are shown more often than they occur. Calls come from the whole dose curve; as a rule, active = well fitted curve in the direction sought with a large enough effect; inconclusive = small, poorly fitted or top-dose-only effect, or another doubt; inactive = no such curve, though single readings can be large; an effect the other way counts as inactive or inconclusive.

SMILES	PKM2 inh	others
O=C1C=CC(=O)N1c1cccc(-c2ccccc2)c1	70%
C(=N\Nc1nc2ccccc2[nH]1)/c1ccccn1	14µM*
O=C(CCSc1ccc(Br)cc1)Nc1cccnc1	43%
COc1cc(NC(=S)N2CCN(S(=O)(=O)c3ccc(C)cc3)CC2)cc(OC)c1	40%
O=S(=O)(c1ccc(F)cc1)N1CCN(CC2CC3C=CC2C3)CC1 (centres undefined)	51%
Cc1nc(N/N=C/c2ccccn2)sc1C	7.9µM*	PKM2 inh CRC=9.2µM*;PKM2 FLuc cs=5.2µM*;PKM2 inh LDH=-10%
CCN1CCN(CC(=O)Nc2cc3c(cc2C(C)=O)OCO3)CC1	45%
CCOc1ccc(N2C(=O)CC(Sc3ccccc3C(=O)O)C2=O)c([N+](=O)[O-])c1 (centres undefined)	60%
c1ccc2nc(-c3nc4ccccc4o3)ccc2c1	18µM*
Cc1ccccc1Nc1c(-c2ccc(Cl)s2)nc2ccccn12	.	PKM2 inh CRC=5%;PKM2 FLuc cs=0%;PKM2 inh LDH=?
COc1ccc(N2CCN(C(=O)[C@H](Cc3c[nH]c4ccccc34)NC(C)=O)CC2)cc1	67%
Cc1ccnc(NC(=O)c2ccc3c(c2)OCO3)c1	13µM*	PKM2 inh CRC=16µM*;PKM2 FLuc cs=13µM*;PKM2 inh LDH=-10%
Cc1nnc2sc(SCC(=O)Nc3nccs3)nn2c1=O	62%
O=C(NCc1ccco1)/C(=C\c1cccs1)NC(=O)c1ccco1	120%
c1coc(-c2nc3ccccc3nc2-c2ccco2)c1	30%
Cc1ccc(C(=O)O/N=C(\N)c2ccccc2)c(Cl)c1	18µM*
COc1ccccc1C(CCN(Cc1ccccc1)C(C)=O)c1ccco1 (centres undefined)	43%
CCOc1ccc(OCC(=O)Nc2nccs2)cc1	10µM*	PKM2 inh CRC=10µM*;PKM2 FLuc cs=?;PKM2 inh LDH=-2%
CCOC(=O)C(Nc1ccc2ccccc2c1)C(=O)OCC	30%
O=C(CSc1ccc(-c2cccs2)nn1)Nc1ccccc1	44%
CC1(C)CC(Nc2ccc(Nc3ccccc3)cc2)CC(C)(C)N1	52%
Cc1cccc(NS(=O)(=O)c2cc3c(cc2C)NC(=O)CO3)c1	89%
O=C1C=CC(=O)N1CCCCCCN1C(=O)C=CC1=O	10µM*	PKM2 inh CRC=6.5µM*;PKM2 FLuc cs=-1%;PKM2 inh LDH=-28%
CC1=NN(c2nc3ccccc3[nH]2)C(=O)/C1=C/N(C)C	6.3µM*	PKM2 inh CRC=2.3µM*;PKM2 FLuc cs=6.5µM*;PKM2 inh LDH=-6%
Cc1nnc(SCC(=O)Nc2nccs2)o1	40%
SMILES	PKM2 inh	others
Cc1ccc(S(=O)(=O)N(C)CC(=O)N/N=C/c2ccc(C)o2)cc1	34%
O=C(OCc1ccc(Cl)cc1Cl)c1cccnc1Cl	44%
COc1ccc(/C=C/C(=O)NCCNC(=O)c2ccccc2)cc1OC	38%
Cc1ccc(NC(=O)COC(=O)CNC(=O)c2ccc3ccccc3c2)c([N+](=O)[O-])c1	33%
COc1ccc(C(=O)NCCN2C(=O)S/C(=C\c3cccnc3)C2=O)cc1[N+](=O)[O-]	97%
O=C(COC(=O)c1cccs1)c1ccc2c(c1)OCCO2	28µM*
O=C(COC(=O)c1ccc(NS(=O)(=O)c2ccc3c(c2)OCCO3)cc1)NC1CC1	43%
COc1cc([N+](=O)[O-])ccc1NC(=O)CSc1nncn1-c1cccnc1	53%
COc1cccc(NC(=O)CSc2ccc(-c3sc(C)nc3C)nn2)c1	36%
CC(C)CN(C(=O)CSc1nnnn1-c1ccccc1)c1c(N)n(CC(C)C)c(=O)[nH]c1=O	37%
Cc1occc1C(=O)N/N=C/c1ccc2c(c1)OCO2	5.6µM*	PKM2 inh CRC=13µM*;PKM2 FLuc cs=2.6µM*;PKM2 inh LDH=0%
CC(C)C1Oc2ccccc2N(CC(=O)N(Cc2ccncc2)Cc2ccco2)C1=O (centres undefined)	36%
Cc1ccc2nc(-c3ccc(C)o3)c(Nc3ccc4c(c3)OCO4)n2c1	.	PKM2 inh CRC=12%;PKM2 FLuc cs=2%;PKM2 inh LDH=-6%
COc1cccc(S(=O)(=O)N2CCN(C(=O)c3ccco3)CC2)c1	41%
N#CCC(=O)Nc1ccc(C(=O)Nc2cccc(S(N)(=O)=O)c2)cc1	37%
CN(C)S(=O)(=O)c1cccc(NC(=O)CSc2cccc3cccnc23)c1	44%
COc1ccc(OC)c2c(C)c(C)[nH]c12	51%
Cc1cc(C)c(S(=O)(=O)N(C)CC(=O)NCc2ccncc2)c(C)c1	56%
COc1cc(C2Oc3ccccc3C=C2[N+](=O)[O-])cc(OC)c1OC (centres undefined)	46%
Nc1ccc2nc(Cc3ccccc3)[nH]c2c1	80%
COc1cccc(NC(=O)CSc2nnc3cc(C)nc(N)n23)c1	135%
Cc1ccc(CNC(=O)[C@@H]2C[C@H]2[C@@H](NP(=O)(c2ccccc2)c2ccccc2)c2ccccc2)o1	41%
COCCn1c(-c2ccccc2)cnc1SCC(=O)Nc1cccc2ccccc12	-9%
O=S(=O)(NNc1ccc(F)cc1F)c1cccc(Cl)c1	50%
COc1cc2c(cc1OC)CN(C(=O)c1ccc3[nH]c(C)c(C)c3c1)CC2	2%
SMILES	PKM2 inh	others
Cc1cc(C)n2c(Nc3ccc4c(c3)OCCO4)c(-c3ccc(C)o3)nc2n1	43%
Cc1ccc2nc(-c3ccc(C)o3)c(Nc3ccccc3)n2c1	.	PKM2 inh CRC=7%;PKM2 FLuc cs=1%;PKM2 inh LDH=?
CCOc1cc(S(=O)(=O)n2nc(C)cc2C)ccc1Br	74%
COc1cc(C(=S)N2CCN(c3ccccc3Cl)CC2)cc(O)c1O	130%
C=CCc1cccc2cc(C(=O)Nc3ccc(S(=O)(=O)Nc4nnc(CC)s4)cc3)c(=O)oc12	39%
CN1C(=O)Cc2cc(S(=O)(=O)Nc3ccc(Cl)cc3)ccc21	49%
C(=N\n1cnnc1)/c1ccccn1	-9%
COc1ccc(N2C(=O)CC(Sc3nnc(-c4ccccc4F)n3C)C2=O)cc1 (centres undefined)	50%
COc1ccc(C(=O)N2CCC(n3c(C)nc4cc(F)ccc43)CC2)cc1	79%
Cc1nc2ccc(N=NN(C)C)cc2[nH]1	62%
Fc1ccccc1-c1ccc(-c2nc3ccc(Cl)cn3c2Nc2ccc(Cl)cc2)o1	.	PKM2 inh CRC=14%;PKM2 FLuc cs=5%;PKM2 inh LDH=2%
Cc1ccc(-c2cc(-c3ccc(C)o3)nc(N)c2C#N)cc1	58%
CCCNc1nc(Cl)nc(NCc2cccnc2)n1	30%
CCOC(=O)C(CO)(NC(C)=O)C(=O)OCC	4%
O=c1c2sccc2nc(SCc2ccc([N+](=O)[O-])cc2)n1Cc1ccccn1	39%
O=c1cc(-c2ccccc2Cl)oc2c(NS(=O)(=O)c3cccs3)ccc(O)c12	30%
COc1ccc2nc(NC(=O)CCNC(=O)c3ccccc3Cl)sc2c1	0%
Cc1c(C(=O)OCc2ccccc2)nnn1-c1nonc1N	36%
COc1cccc(-n2cn[nH]c2=S)c1	14µM*
Cc1cccc(NC(=O)c2onc3c2CCCC3)n1	13µM*
COc1ccc(CNC(=O)C2=CCN(S(=O)(=O)c3ccc(C)cc3)CC2)cc1	95%
O=C(O)COc1ccc(F)cc1Br	-6%
